Source: PubChem BioAssay
PLC-gamma1 inh = PLC-gamma1 (human) inhibition, primary screen | purified PLC-gamma1, fluorogenic substrate, fluorescence | inhibition, % at 12.2 µM | 0.84% of 370,000 active | AID 720700; in the data active = inhibition above about 9.5%
HIF act = HIF pathway transcriptional activation; 0.32% of 300,000 active; U2OS HRE-luciferase reporter, luminescence; normalized: DMSO 0%, desferrioxamine 100%; activation, % at 7.5 µM (by protocol); AID 1910;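 active = mean activation of at least 10% of the iron chelator positive control signal, with at least half of replicates also reaching 10%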
PLC-beta3 inh = inhibitors of human phospholipase C beta3. Purified PLC-beta3, fluorogenic substrate, fluorescence. inhibition, % at 12.2 µM. 0.18% of 370,000 active; in the data active = inhibition above about 11%;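 also: 0% = median of compound wells on plate and 100% = full blocker control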
CR mimetic SO = yeast age-related superoxide inhibition as caloric restriction mimetic; S. cerevisiae aged cells, superoxide DHE fluorescence; active compounds read low; superoxide response (% of plate mean), % at 10 µM; 0.18% of 330,000 active; AID 2690;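 active = superoxide response under a set limit, about three screen SD below normal, cut at about 65% in these data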;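 also: yeast aged for seven days with compound at 30 °C before DHE staining; 100% = average MFI of all compound-treated wells on the plate with controls excluded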
AHR activator = activators of human aryl hydrocarbon receptor | P35869 | AHR-responsive luciferase reporter cells, luminescence | activation, % at 5 µM | 2.5% of 320,000 active | AID 2796; in the data active = activation above about 47%;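 also: 0% = vehicle wells and 100% = reference agonist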
HGIII-sPLA2 inh = Inhibits HGIII-sPLA2 liposome hydrolysis, primary screen; inhibition, % at 12.2 µM; QFRET BODIPY PC-A2 liposome hydrolysis, fluorescence; 0.56% of 370,000 active; AID 743126; Q9NZ20;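 active = inhibition above mean plus 3 SD of compounds lying within the high and low control bounds, cut at about 19% in these data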;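 also: 0% = median of test compound wells and 100% = no enzyme DMSO wells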
Target sequence (Q9NZ20 whole entry, looked up): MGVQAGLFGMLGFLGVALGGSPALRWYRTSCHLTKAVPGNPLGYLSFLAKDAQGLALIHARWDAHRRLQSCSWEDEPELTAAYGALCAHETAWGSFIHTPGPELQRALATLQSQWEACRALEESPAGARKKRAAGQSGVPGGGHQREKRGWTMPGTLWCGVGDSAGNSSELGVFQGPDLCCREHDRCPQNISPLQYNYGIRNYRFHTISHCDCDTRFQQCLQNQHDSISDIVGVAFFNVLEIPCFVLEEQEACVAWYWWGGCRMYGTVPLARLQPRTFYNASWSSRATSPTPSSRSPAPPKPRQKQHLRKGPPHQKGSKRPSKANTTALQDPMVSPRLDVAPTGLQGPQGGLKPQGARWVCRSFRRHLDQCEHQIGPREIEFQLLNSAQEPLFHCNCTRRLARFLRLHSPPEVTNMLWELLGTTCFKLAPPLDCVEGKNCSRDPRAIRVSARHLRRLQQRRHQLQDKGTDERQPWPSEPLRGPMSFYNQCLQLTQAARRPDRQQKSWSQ
Active calls of the source: *. Compounds with a hit are over-represented: about 3.9% of the library has one in this group of screens.

What do the screens show for `CCCC(=O)N1N=C(c2ccccc2)CC1c1cn(C)c2ccccc12` (configuration not stated)?
PLC-gamma1 inh: -24; HIF act: 0; PLC-beta3 inh: -30; CR mimetic SO: 100; AHR activator: 31; HGIII-sPLA2 inh: -21

What do the screens show for `Cc1ccc(NC2=NC3(CCCCC3)N=C(N)N2)c(C)c1`?
PLC-gamma1 inh: 1; HIF act: 0; PLC-beta3 inh: 3; CR mimetic SO: 100; AHR activator: 5; HGIII-sPLA2 inh: 0

Results for COc1cccc(-c2nn(-c3ccccc3)cc2CN(C)Cc2ccno2)c1 ?
PLC-gamma1 inh: 1; HIF act: 0; PLC-beta3 inh: -1; CR mimetic SO: 94; AHR activator: 14; HGIII-sPLA2 inh: -10

How did O=C(N/N=C/c1ccccn1)c1ccc(Br)cc1 do in these assays?
PLC-gamma1 inh: -19; HIF act: 16*; PLC-beta3 inh: -19; CR mimetic SO: 106; AHR activator: 13; HGIII-sPLA2 inh: 12

Results for Cn1c(=O)c(=O)n(C)c2cc(N3CCOCC3)c(NS(=O)(=O)c3ccc(Br)cc3)cc21 ?
PLC-gamma1 inh: -36; HIF act: -1; PLC-beta3 inh: -52; CR mimetic SO: 89; AHR activator: -1; HGIII-sPLA2 inh: 3

Results for O=C(CSc1nnc(-c2ccccn2)n1-c1ccc(Cl)cc1)Nc1ccc(S(=O)(=O)Nc2nccs2)cc1 ?
PLC-gamma1 inh: -2; PLC-beta3 inh: 3; HGIII-sPLA2 inh: -45

Results for Cc1ccc(NC(=O)C2Oc3ccccc3OC2C)cc1 (configuration not stated) ?
PLC-gamma1 inh: 2; HIF act: 1; PLC-beta3 inh: -10; CR mimetic SO: 103; AHR activator: 51*; HGIII-sPLA2 inh: 0

Results for CCc1noc(C)c1C(=O)Nc1nc(-c2cc(C)ccc2C)c(C)s1 ?
PLC-gamma1 inh: -4; HIF act: -42; PLC-beta3 inh: -4; CR mimetic SO: 95; AHR activator: 1; HGIII-sPLA2 inh: 1

What do the screens show for `COc1cccc(C(=O)NC(=S)Nc2ccc3c4c(cccc24)CC3)c1`?
PLC-gamma1 inh: -71; HIF act: 2; PLC-beta3 inh: -68; CR mimetic SO: 108; AHR activator: 67*; HGIII-sPLA2 inh: 6

How did COc1cccc(NC(=O)c2ccc3c(c2)N(C)CCS3)c1 do in these assays?
PLC-gamma1 inh: inactive; HIF act: 3; PLC-beta3 inh: inactive; CR mimetic SO: 92; AHR activator: 20; HGIII-sPLA2 inh: 4

Results for O=C(c1ccc(CS(=O)c2ccccc2Cl)o1)N1CCN(c2ccccn2)CC1 (configuration not stated) ?
PLC-gamma1 inh: 3; HIF act: 3; PLC-beta3 inh: -4; CR mimetic SO: 128; AHR activator: 59*; HGIII-sPLA2 inh: 3

What do the screens show for `CC(NCc1cc(Br)ccc1OCC(N)=O)C12CC3CC(CC(C3)C1)C2` (configuration not stated)?
PLC-gamma1 inh: 2; HIF act: 1; PLC-beta3 inh: 0; CR mimetic SO: 98; AHR activator: -3; HGIII-sPLA2 inh: -3

What do the screens show for `O=C(CSc1nnc(-c2ccccc2)n1-c1ccc(Cl)cc1)Nc1cccc2ccccc12`?
PLC-gamma1 inh: 1; PLC-beta3 inh: 5; HGIII-sPLA2 inh: -3

Results for CCc1ccc2oc(-c3cc(N)ccc3Cl)nc2c1 ?
PLC-gamma1 inh: -124; HIF act: 1; PLC-beta3 inh: -144; CR mimetic SO: 106; AHR activator: 49*; HGIII-sPLA2 inh: 0

What do the screens show for `O=C(C1CCCN1S(=O)(=O)c1cccc([N+](=O)[O-])c1)N1CCN(c2ccccc2)CC1` (configuration not stated)?
PLC-gamma1 inh: 4; PLC-beta3 inh: 5; HGIII-sPLA2 inh: -1

What do the screens show for `Cc1ccc(NC(=O)C2=C(O)CCn3c2nc2ccccc23)cc1`?
PLC-gamma1 inh: 6; HIF act: 1; PLC-beta3 inh: 0; CR mimetic SO: 113; AHR activator: 57*; HGIII-sPLA2 inh: -9

What do the screens show for `O=C(N/N=C(\c1ccccc1)c1ccccn1)c1ccccc1Cl`?
PLC-gamma1 inh: 0; HIF act: 47*; PLC-beta3 inh: -4; CR mimetic SO: 99; AHR activator: 12; HGIII-sPLA2 inh: 1

What do the screens show for `Cc1cc(=O)n(C)c(=O)n1CCCCCCOc1cccc([N+](=O)[O-])c1`?
PLC-gamma1 inh: 1; PLC-beta3 inh: 0; CR mimetic SO: 97; AHR activator: 4; HGIII-sPLA2 inh: -4

What do the screens show for `FC(F)Oc1ccc(NC(=S)N2CCc3ccccc32)cc1`?
PLC-gamma1 inh: 4; HIF act: 2; PLC-beta3 inh: 1; CR mimetic SO: 87; AHR activator: 51*; HGIII-sPLA2 inh: 5

What do the screens show for `O=C(CSc1nnnn1-c1ccccc1)Nc1ccccc1`?
PLC-gamma1 inh: 1; HIF act: 0; PLC-beta3 inh: -2; CR mimetic SO: 89; AHR activator: 14; HGIII-sPLA2 inh: 6

How did COc1ccc(NCc2nc3ccccc3n2C)cc1 do in these assays?
PLC-gamma1 inh: -3; HIF act: 0; PLC-beta3 inh: -10; CR mimetic SO: 104; AHR activator: 53*; HGIII-sPLA2 inh: 4

How did COC(=O)c1ccc(N2CCOCC2)c(NC(=O)Nc2cccc(OC)c2)c1 do in these assays?
PLC-gamma1 inh: -1; HIF act: 0; PLC-beta3 inh: 0; CR mimetic SO: 99; AHR activator: -1; HGIII-sPLA2 inh: 7

What do the screens show for `O=C(Cc1cccs1)Nc1cccc(C(=O)Nc2ccco2)c1`?
PLC-gamma1 inh: 7; PLC-beta3 inh: 13*; CR mimetic SO: 103; AHR activator: 1; HGIII-sPLA2 inh: -1

Results for CCCOc1cccc(C2C(C(=O)c3ccco3)=C(O)C(=O)N2CCCn2ccnc2)c1 (configuration not stated) ?
PLC-gamma1 inh: -1; HIF act: 39*; PLC-beta3 inh: -8; CR mimetic SO: 86; AHR activator: 11; HGIII-sPLA2 inh: -3

What do the screens show for `Brc1c(-c2ccccc2)nc2n1Cc1ccccc1-2`?
PLC-gamma1 inh: 2; HIF act: 5; PLC-beta3 inh: -3; CR mimetic SO: 102; AHR activator: 54*; HGIII-sPLA2 inh: -7

What do the screens show for `O=C(NC(=S)Nc1ccccc1N1CCOCC1)c1ccc(Br)cc1`?
PLC-gamma1 inh: 2; HIF act: 0; PLC-beta3 inh: -4; CR mimetic SO: 92; AHR activator: 55*; HGIII-sPLA2 inh: 11

Results for CCCCn1c(O)c(N=Nc2ccccc2O)c2ccccc21 ?
PLC-gamma1 inh: -15; PLC-beta3 inh: -22; CR mimetic SO: 117; AHR activator: 60*; HGIII-sPLA2 inh: 0

How did O=c1c2ccccc2nc(/C=C/c2ccc(O)cc2)n1CCc1ccccc1 do in these assays?
PLC-gamma1 inh: -417; HIF act: 0; PLC-beta3 inh: -435; CR mimetic SO: 99; AHR activator: 72*; HGIII-sPLA2 inh: -21

What do the screens show for `COC(=O)[C@H](CC(C)C)N(CCCc1cn(CC2CCCCC2)nn1)S(=O)(=O)c1ccc(F)cc1Br`?
PLC-gamma1 inh: 2; PLC-beta3 inh: 2; HGIII-sPLA2 inh: -21
